GLS inhibitor: inhibitors of human glutaminase (GLS) | O94925 | GLS enzymatic activity, qHTS titration | Potency, µM (series often up to 45.5 µM), without a hit: at the highest dose activity change, negative = inhibition, actives largely listed as inhibitors | hit rate 0.21% among 410,000 | AID 624170; further: on the % scale 0 is the no-effect control and ±100 the full control effect
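hKGA; 45 mM KH2PO4 pH 8.2 + 0.02% Tween-20; cpd via pin tool; 1 mM Gln soln; GluOx/HRP/Amplex Red; RT 30 min; fluor. t0 & final.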
APEX1 inh: inhibitors of human APE1 endonuclease | Potency, µM (titrated, usually from 65.8 µM), for inactives: at the highest dose activity change, negative = inhibition, hits mostly inhibitors | AID 2517 | hit rate 0.35% among 350,000 | recombinant APE1, TAMRA/BHQ-2 abasic DNA cleavage fluorescence;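 further: plate controls were vehicle for no effect and reference inhibitor for full effect; nearly all actives have a fitted effect of over 55% in size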
Target sequence (P27695 whole entry, looked up): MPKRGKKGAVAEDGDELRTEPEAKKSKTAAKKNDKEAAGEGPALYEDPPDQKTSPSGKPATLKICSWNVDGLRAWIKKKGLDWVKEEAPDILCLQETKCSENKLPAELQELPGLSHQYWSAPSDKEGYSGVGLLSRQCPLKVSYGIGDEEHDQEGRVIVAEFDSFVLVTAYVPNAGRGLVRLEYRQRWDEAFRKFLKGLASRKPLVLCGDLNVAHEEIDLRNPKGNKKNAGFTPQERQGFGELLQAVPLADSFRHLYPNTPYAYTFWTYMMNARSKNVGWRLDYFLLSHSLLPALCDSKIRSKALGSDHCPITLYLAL
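Compound pre-exposure to 0.75 nM APE1, 15 min at ambient temperature. Reaction initiated with 50 nM TAMRA/BHQ-2 THF substrate, read immediately in kinetic mode, 525 nm excitation, 598 nm emission.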
POLK inh: inhibitors of human DNA polymerase kappa; Q9UBT6; purified Pol kappa, fluorescent DNA synthesis assay, 10 min; Potency, µM (highest dose often 107 µM), for the others: top-dose activity, negative = inhibition, hits mostly inhibitors; hit rate 0.53% among 400,000; AID 588579; further: on the % scale 0 is the no-effect control and ±100 the full control effect
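Enzyme at 10 nM met test compounds for 15 min at room temperature. Substrate addition (50 nM final) began the reaction, which was monitored by fluorescence at 0 and 10 min.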
Pol eta inh: inhibitors of human DNA polymerase eta; Potency, µM (highest dose often 114 µM), for the others: at the highest dose activity change, negative = inhibition, actives largely listed as inhibitors; recombinant Pol eta, fluorescent DNA replication assay; hit rate 1.2% among 390,000; Q9Y253; further: on the % scale 0 is the no-effect control and ±100 the full control effect
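Pol eta at 10 nM preincubated with compounds 15 min at room temperature; reaction started with fluorescent substrate (50 nM final) and read kinetically at 0 and 10 min.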
Pol beta inh: inhibitors of human DNA polymerase beta | P06746 | Pol beta primer extension/strand displacement, fluorescence kinetic | Potency, µM (highest dose often 114 µM), for the others: at the top dose activity change, negative = inhibition, actives largely listed as inhibitors | hit rate 1.3% among 340,000; further: on the % scale 0 is the no-effect control and ±100 the full control effect
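Human Pol beta at 10 nM; strand-displacement substrate 50 nM final. Compound exposure 15 min at room temperature before start, reaction 10 min at room temperature.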
Pol iota inh: blocks human DNA polymerase iota activity; Q9UNA4; Pol iota fluorescent replication assay, 10 min; Potency, µM (top dose mostly 115 µM), for the others: top-dose activity, negative = inhibition, usual class: inhibitors; hit rate 1% among 390,000
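Fluorescent replication assay read twice, at 0 min and 10 min after adding 50 nM (final) substrate. Enzyme (10 nM) and compounds were first incubated 15 min at room temperature; enzyme-free buffer wells were negative controls.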
The depositor's hits bear a star; u = inconclusive; x = no result shown; [ ] = dose if it differs, or a comment. In the library only some 2.4% were active in any assay of this set; here they are far more common. The call rests on the fitted dose curve; in most records, active means well fitted curve in the direction sought with a large enough effect; inconclusive means small, poorly fitted or top-dose-only effect, or another doubt; inactive means no such curve, though single readings can be large; an effect the other way counts as inactive or inconclusive. Potency means the concentration at half of the fitted maximal effect.

SMILES	GLS inhibitor	APEX1 inh	POLK inh	Pol eta inh	Pol beta inh	Pol iota inh
O=C(/C=C/c1c(F)cccc1Cl)N1CCOCC1	3%	3%	5%	-19%	32µM*	18%
COc1cc([N+](=O)[O-])ccc1NC(=O)CN1C(=O)NC2(CCCCC2C)C1=O (stereo unspecified)	-14%	x	-17%	9%	x	2%
O=C(Nc1ccc2nc(-c3cccs3)[nH]c2c1)c1ccco1	-8%	4%	-19%	u	32µM*	u
COc1ccc(-c2cc(C#N)nc(Cl)n2)cc1	-4%	-1%	-3%	-11%	-5%	146%
Cc1ccc(C(=O)Nc2ccc(C(=O)N/N=C/c3cccnc3)cc2)cc1	-2%	-3%	-13%	-5%	u	79µM*
CCC(=O)c1ccc(OCC(O)Cn2nc(C)c(Br)c2C)cc1 (stereo unspecified)	-10%	5%	1%	-14%	2%	16%
Nc1[nH]c(N=NC(=O)c2ccc(Cl)cc2)c2ccccc12	-9%	0%	1%	0%	79µM*	19%
CCn1c(O)c(/C=C2\C=NN=C2c2ccc(C)cc2)sc1=S	-4%	-2%	-14%	-21%	44%	89µM*
CCc1ccc(NC(=O)CSc2nc3n[nH]c(C)c3c(=N)n2-c2ccccc2C)cc1	4%	x	-16%[60.1 µM]	16%	6%	89µM*
Cc1ccc(NC(=O)N2CCC(C(N)=O)CC2)cc1	-22%	-3%	-1%	-5%	24%	u
Cc1cc(=O)[nH]c2ccc(O)cc12	x	x	u	x	x	79µM*
Cc1oc(-c2ccccc2Cl)nc1CS(=O)(=O)CC(=O)NC(C)CCc1ccccc1 (stereo unspecified)	-2%	x	-17%	-14%	-23%	u
CCc1ccc(NC(=O)C(=O)NNC(=O)c2cccc(OC)c2)cc1	-2%	3%[12.4 µM]	-11%	-16%	-15%	86%
COc1ccc(NS(=O)(=O)c2cc(C(=O)N3CCN(C/C=C/c4ccccc4)CC3)ccc2C)cc1	13%	-7%	-5%	-4%	x	10%
CCC(C)NC(=O)CSC1=Nc2ccccc2C2=NC(c3ccccc3)C(=O)N12 (stereo unspecified)	13µM*	4%	1%	2%	-11%	10%
CCOC(=O)Cc1csc(NC(=O)c2c(O)c3ccccc3n(C)c2=O)n1	x	5%	x	x	1%	x
Cc1nc2cc(N3CCOCC3)c(NC(=O)C3CC3)cc2c(=O)n1Cc1ccccc1	-20%	13%	u	20µM*	40%	u
Cc1cc(C(=O)CSc2nn3c(=O)c(C(C)(C)C)nnc3s2)c(C)n1C1CC1	-2%	0%	0%	-13%	-17%	79µM*
CCN(CC)CCCNC(=O)C1c2cc(OC)c(OC)cc2C(=O)N(C)C1c1cccnc1 (stereo unspecified)	-10%	4%	-2%	-10%	-28%	-11%
COc1ccc(C)cc1NC(=O)c1ccc2c(SCC(=O)O)c3c(nc2c1)CCCC3	8%	-4%	-7%	12%	-9%	-15%
O=C1c2ccccc2C(=O)C2OC12 (stereo unspecified)	x	5%	x	x	71µM*	x
Cc1ccc(S(=O)(=O)/N=C2\C=C(Nc3ccc(O)cc3)C(=O)c3ccccc32)cc1	u	-28%	-38%	u	x	45µM*
Cc1cc(C)cc(NC(=O)Cn2c(=O)oc3cc(S(=O)(=O)N4CCCC4)ccc32)c1	2%	x	1%	x	u	-29%
CS(=O)(=O)c1ccc(C(=O)NCC(c2ccco2)N2CCCCC2)cc1 (stereo unspecified)	-1%	-1%	-9%	-21%	-23%	168%
CC(=O)c1ccc(N2CCN(C(=O)CCC(=O)c3cccs3)CC2)cc1	0%	-1%	-27%	-11%	-3%	28%
SMILES	GLS inhibitor	APEX1 inh	POLK inh	Pol eta inh	Pol beta inh	Pol iota inh
CCCN1CCCc2cc(CN)ccc21	11%	-3%	0%	89µM*	10%	3.2µM*
Cc1ccc(CSC2=Nc3ccccc3C3=NC(CC(=O)NCc4cccs4)C(=O)N23)cc1 (stereo unspecified)	8%	x	1%[60.1 µM]	-10%	1%	7%
COc1ccc(CC2=C(O)c3ccccc3C(=O)C2=O)cc1	-10%	-1%	-1%	-18%	23%	u
CCOC(=O)c1ccc2c(c1)C1C=CCC1C(C(=O)O)N2 (stereo unspecified)	x	u	x	x	4µM*	x
O=C(/C=C/c1ccco1)Nc1cc(Cl)ccc1C(=O)O	u	u	u	10µM*	22µM*	u
CC(Oc1ccccc1)C(=O)NC1C(=O)N2C1SC(C)(C)C2C(=O)O (stereo unspecified)	0%	-3%	-15%	11%	11%	-1%
C=CCNC(=O)/C(=C\c1ccc(Br)cc1)NC(=O)c1ccccc1OC	-1%	3%	4%	-12%	0.14µM*	-1%
Cc1ccc(-c2cc(C(=O)Nc3ccc(S(=O)(=O)Nc4nccs4)cc3)c3ccccc3n2)c(C)c1	-7%	-6%	-21%	35µM*	0%[57.1 µM]	u
CCOC(=O)C1=C(OCc2ccc(Cl)cc2)C2C=C(C)C=CC2N=C1 (stereo unspecified)	-2%	0%	-5%	-4%	45µM*	-12%
N#Cc1c(Nc2ccccc2)sc(C(=O)c2ccccc2)c1N	10%	-2%	-21%	-9%	-1%	5%
O=Cc1cc(N=Nc2cccc(C(=O)O)c2)ccc1O	-5%	-11%	u	u	35µM*	u
CC1=CC(c2ccccc2)n2nc(N3C(=O)CCC3=O)nc2N1 (stereo unspecified)	-4%	10%	-8%	-7%	9%	21%
Oc1ccccc1CNc1ccc(Br)cn1	27%	-8%	-16%	-12%	14%	-4%
NC(=O)c1c(NC(=O)CN2C(=O)NC(Cc3ccccc3)C2=O)sc2c1CCC2 (stereo unspecified)	2%	2%	u	u	u	45µM*
COc1cc(/C=C2/C(=O)NN(c3ccc(Cl)cc3)C2=O)ccc1OC(=O)c1ccco1	-21%	-7%	-22%	28µM*	u	-19%
Cc1cc(C(=O)O)ccc1-n1c(C)cc(/C=C(/C#N)C(=O)Nc2ccccc2)c1C	-14%	-9%	-9%	u	-5%	79µM*
